Measurements: PubChem BioAssay (NCATS)
“And” between values parts separate entries of the source, which are not always exact repeats. Equal values may be shown once. Inconclusive results are not listed. The source made the active and inactive calls. Unless noted, the call rests on the fitted dose curve; in most records, active means well fitted curve in the direction sought with a large enough effect; inconclusive means small, poorly fitted or top-dose-only effect, or another doubt; inactive means no such curve, though single readings can be large; an effect the other way counts as inactive or inconclusive.

Key:
[1] = Cell Viability - BJ (AID 421; calls by dose curve;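 further: potency means the concentration at half of the fitted maximal effect; cells exposed to compound for 40 hours at 37 °C before readout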); conditions: BJ fibroblast viability, qHTS
In short: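 Normal human BJ foreskin fibroblasts, 1500/well in complete medium, treated 40 hr at 37 °C. Cellular ATP by CellTiter-Glo luminescence; normalized to DMSO and 100 uM tamoxifen, AC50 from Hill fit.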

[2] = Cellular Toxicity (caspase-3) HepG2 (AID 654); conditions: HepG2 caspase-3 activation, luminescence, 0% = DMSO only, 100% = tamoxifen; series mostly up to 92.2 µM;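 further: cells exposed to compound for 16 hours before reading; 0% = DMSO alone and 100% = caspase signal from 100 µM tamoxifen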
In short: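 HepG2 cells (1500/well) in complete medium were treated with compounds for 16 hr at 37 °C. Caspase-3/7 activity was then read as luminescence from peptide-aminoluciferin cleavage. AC50 came from Hill fits, normalized to DMSO and 100 uM tamoxifen.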

[3] = Cellular Toxicity (caspase-3) BJ (AID 658); conditions: BJ fibroblasts, luminescence, normalized: DMSO 0%, staurosporine 100%; series mostly up to 91.7 µM
In short: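 Luminescent aminoluciferin-substrate cleavage reports caspase 3/7 activity in normal human BJ fibroblasts after 16 hr compound exposure at 37 °C. Normalized to DMSO (basal) and 10 uM staurosporine (100%); AC50 from Hill fit of concentration-response.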

[4] = Cellular Toxicity (caspase-3) MRC-5 (AID 659); conditions: MRC-5 cells, luminescence, normalized: DMSO 0%, 10 µM staurosporine 100%; series mostly up to 91.7 µM
In short: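 Luminescence from caspase-cleaved aminoluciferin substrate (Caspase-Glo 3/7, 1 hr RT) reports caspase 3/7 activity in MRC-5 lung fibroblasts after 16 hr compound exposure. Normalized to DMSO basal and 10 uM staurosporine as 100%; AC50 from Hill fits.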

[5] = Cellular Toxicity (caspase-3) Hek293 (AID 664); conditions: HEK293 caspase-3 activation, DMSO = 0%, 100 µM tamoxifen = 100%; at 92.2 µM (top of the series);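 further: cells exposed to compound for 16 h at 37 °C before readout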
In short: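 HEK293 cells were exposed to compounds in complete medium for 16 hr at 37 °C, then caspase-3/7 activity was read by Caspase-Glo 3/7 luminescence after 20 min at room temperature. Data normalized to DMSO and 100 uM tamoxifen; AC50 from Hill fits.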

[6] = Cellular Toxicity (caspase-3) N2a (AID 665); conditions: N2a cells, luminescence, normalized: DMSO 0%, 10 µM staurosporine 100%; series mostly up to 92.2 µM;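 further: compound exposure lasted 16 h at 37 °C before readout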
In short: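 Mouse N2a neuroblastoma cells (1500/well) were treated with compounds for 16 h at 37 °C, then caspase-3/7 activity was read by Caspase-Glo luminescence after 1 h at room temperature. Data were normalized to DMSO and 10 uM staurosporine; AC50 from Hill fits.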

[7] = Cellular Toxicity (caspase-3) NIH 3T3 (AID 666); conditions: NIH 3T3 caspase-3 activation, apoptosis/toxicity; series mostly up to 92.2 µM;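 further: caspase signal read after 16 h compound exposure; 0% = DMSO basal and 100% = 100 µM tamoxifen stimulation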
In short: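 Mouse NIH 3T3 fibroblasts (1000 cells/well) were treated with compound for 16 hr at 37°C in complete medium; caspase-3/7 activity was read by Caspase-Glo luminescence. Normalized to DMSO and 100 uM tamoxifen; AC50 from Hill fits.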

[8] = Cell Viability - LYMP2-001 (AID 921); conditions: LYMP2-001 lymphoblastoid cell viability; series mostly up to 92.2 µM;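 further: 0% = DMSO only and full inhibition = tetraoctylammonium bromide control wells; nearly all actives have a fitted effect of over 70% in size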
In short: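 Human lymphoblastoid LYMP2-001 cells, 2500 per well, in complete medium, treated 24 h at 37 C. Viability from cellular ATP by CellTiter-Glo luminescence; AC50 from Hill-equation fits of qHTS concentration-response.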

[9] = MultiTox-Fluor Cytotoxicity Assay - LYMP1-001 - Dead Cells (AID 946); conditions: LYMP1-001 lymphoblastoid cells, dead-cell protease fluorescence; series mostly up to 92.2 µM;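 further: 0% = DMSO and 100% = tetraoctylammonium bromide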
In short: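 LYMP1-001 lymphoblastoid cells (2500/well) treated 16 h at 37 C. Dead-cell protease cleavage of bis-AAF-R110 read at Ex/Em 485/520. Normalized to DMSO and 15 uM tetraoctylammonium bromide; AC50 from Hill fits.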

[10] = MultiTox-Fluor Cytotoxicity Assay - LYMP1-002 - Live Cells (AID 955); conditions: LYMP1-002 lymphoblastoid live-cell protease fluorescence viability; series mostly up to 46.1 µM; further: on the % scale 0 is the no-effect control and ±100 the full control effect
In short: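 Human lymphoblastoid LYMP1-002 cells, 2500/well in complete medium, rested 5 hr at 37 C, then exposed to compounds for 16 hr at 37 C. Live-cell protease cleavage of GF-AFC read by fluorescence (Ex/Em 405/510) after 60 min at room temperature; AC50 from Hill fits.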

[11] = MultiTox-Fluor Cytotoxicity Assay - LYMP1-003 - Dead Cells (AID 961); conditions: LYMP1-003 lymphoblastoid cells, dead-cell protease fluorescence; series mostly up to 92.2 µM;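 further: 0% = DMSO and 100% = tetraoctylammonium bromide; nearly all actives have a fitted effect of over 70% in size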
In short: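 LYMP1-003 human lymphoblastoid cells (2500/well) exposed to compound 16 h at 37 C in complete medium; dead-cell protease read with bis-AAF-R110 fluorescence (Ex/Em 485/520) after 60 min at room temperature. Normalized to DMSO and 15 uM tetraoctylammonium bromide; AC50 from Hill fit.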

[12] = MultiTox-Fluor Cytotoxicity Assay - LYMP1-003 - Live Cells (AID 962); conditions: LYMP1-003 lymphoblastoid cells, MultiTox-Fluor live-cell protease fluorescence; series mostly up to 92.2 µM;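 further: 0% = DMSO only and full loss = 92 µM tetraoctylammonium bromide; cytotoxic hits lower the live-cell protease signal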
In short: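 LYMP1-003 human lymphoblastoid cells (2500/well) in complete medium were preincubated 5 hr at 37 C, then exposed to compounds for 16 hr at 37 C. Live-cell protease cleavage of GF-AFC read by fluorescence (Ex/Em 405/510); AC50 from Hill fits.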

[13] = Cell Viability - LYMP2-021 (AID 974); conditions: LYMP2-021 lymphoblastoid cells viability; series mostly up to 92.2 µM;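 further: compound exposure lasts 24 hours at 37 °C; on the % scale 0 is the no-effect control and ±100 the full control effect; nearly all actives have a fitted effect of over 55% in size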
In short: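 Human lymphoblastoid cells (2500/well) were preincubated 5 hr at 37 C, then exposed to compounds for 24 hr at 37 C in complete medium. Intracellular ATP was read by CellTiter-Glo luminescence; AC50 came from Hill-equation fits of concentration-response data.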

[14] = Cell Viability - LYMP2-025 (AID 976); conditions: LYMP2-025 lymphoblastoid cell viability; series mostly up to 92.2 µM;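 further: plate controls were DMSO only for no effect and tetraoctylammonium bromide control for full effect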
In short: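 Human lymphoblastoid LYMP2-025 cells (2500/well) were pre-incubated 5 hr at 37 C, then treated with compounds for 24 hr at 37 C in complete medium. Viability was read as intracellular ATP by CellTiter-Glo luminescence; AC50 from Hill fits.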

[15] = Cell Viability - LYMP2-006 (AID 978); conditions: LYMP2-006 lymphoblastoid cell viability, qHTS; series mostly up to 92.2 µM; further: on the % scale 0 is the no-effect control and ±100 the full control effect; nearly all actives have a fitted effect of over 60% in size
In short: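 Human lymphoblastoid cells (LYMP2-006), 2500/well in complete medium, were treated with compound for 24 hr at 37 C. Cellular ATP was read by CellTiter-Glo luminescence after 30 min, and AC50 values came from Hill-equation fits of concentration-response data.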

[16] = Cell Viability - LYMP1-002 - Assay at 24 hr (AID 993); conditions: LYMP1-002 lymphoblastoid cells viability; series mostly up to 92.2 µM; further: on the % scale 0 is the no-effect control and ±100 the full control effect
In short: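 Human lymphoblastoid LYMP1-002 cells, 2500/well in complete medium, were treated with compounds for 24 h at 37 C; intracellular ATP was read by CellTiter-Glo luminescence. AC50 values came from Hill-equation fits of qHTS concentration-response data.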

[17] = Cell Viability - LYMP1-002 - Assay at 40 hr (AID 994); conditions: LYMP1-002 lymphoblastoid cell viability; series mostly up to 92.2 µM;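 further: 0% = DMSO only and full inhibition = 92 µM tetraoctylammonium bromide; nearly all actives have a fitted effect of over 60% in size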
In short: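 Human lymphoblastoid cells, 2500/well in complete medium, were preincubated 5 hr at 37 C, then exposed to compounds for 40 hr at 37 C. Intracellular ATP was read by CellTiter-Glo luminescence after 30 min at room temperature; AC50 from Hill-equation fits.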

[18] = qHTS Assay for Identification of Small Molecule Inducers of Hypoxia Response (AID 2120; active means well fitted curve in the direction sought with a large enough effect in the signal ratio, with a control signal flat, not every such curve was filed as active; the % refers to the signal ratio; further: 0% is about no effect); conditions: hypoxia response reporter cells, beta-lactamase ratio readout; series mostly up to 104 µM
In short: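 HRE-beta-lactamase reporter in CellSensor HRE-bla ME-180 cells, 2500 cells/well in Opti-MEM with 0.5% dialyzed FBS; compounds tested as titration series, 17 h at 37 degrees C. CCF4 substrate 2.5 h at room temperature; AC50 from 460/530 nm ratio.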

[19] = molecular target: Peroxisome proliferator-activated receptor alpha (Homo sapiens) (UniProt Q07869); test: qHTS assay for small molecule agonists of the peroxisome proliferator-activated receptor alpha (PPARalpha) signaling pathway (AID 651778); conditions: PathHunter PPARalpha complementation, chemiluminescence, 6 h; active compounds read high; further: % of control where 0% means no effect
Peroxisome proliferator-activated receptor alpha (Homo sapiens), sequence (Q07869 whole entry, looked up): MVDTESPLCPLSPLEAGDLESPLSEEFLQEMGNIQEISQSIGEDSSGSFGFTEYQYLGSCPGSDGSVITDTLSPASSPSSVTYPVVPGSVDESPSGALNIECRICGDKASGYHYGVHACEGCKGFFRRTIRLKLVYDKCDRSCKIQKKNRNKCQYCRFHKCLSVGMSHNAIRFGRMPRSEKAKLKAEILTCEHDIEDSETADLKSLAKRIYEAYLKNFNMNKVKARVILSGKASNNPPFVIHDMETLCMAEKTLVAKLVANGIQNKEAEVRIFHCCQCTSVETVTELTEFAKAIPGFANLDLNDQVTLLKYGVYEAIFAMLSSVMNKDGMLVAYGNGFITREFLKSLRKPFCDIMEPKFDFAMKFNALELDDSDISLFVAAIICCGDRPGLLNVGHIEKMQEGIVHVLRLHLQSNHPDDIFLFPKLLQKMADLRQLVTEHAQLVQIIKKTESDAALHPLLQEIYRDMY
In short: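 Cells plated at 2,000/well and held overnight at 37 C, 5% CO2, then compound added by pin tool for 6 hr; after PathHunter detection reagent and 60 min at room temperature, chemiluminescence from enzyme complementation was read.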

[20] = qHTS assay for cell viability of the p53RE-bla HCT-116 cell line (AID 743292); conditions: p53RE-bla HCT-116 viability, ATP luminescence, 16 h; series mostly up to 95 µM; further: on the % scale 0 is the no-effect control and ±100 the full control effect; nearly all actives have a fitted effect of over 55% in size
In short: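 Quantitative high-throughput format: compounds in DMSO were pinned onto p53RE-bla HCT-116 cells (4,000/well) and incubated 16 h at 37 C. Total intracellular ATP, read by CellTiter-Glo luminescence, reflects viable cell number.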

C=CC#N
inactive: Potency [1] > 92 µM | outcome [2] | outcome [3] | outcome [4] | caspase-3 activation [5] -0.49% | outcome [6] | Potency [7] | Potency [8] | outcome [9] | outcome [10] | Potency [11] | outcome [12] | Potency [13] | Potency [14] | Potency [15] | Potency [16] | Potency [17] | Potency [18] | max response [19] -1.02% | Potency [20]

Clc1cccc(Cl)c1Cl
inactive: Potency [1] > 92 µM | outcome [2] | outcome [3] | outcome [4] | caspase-3 activation [5] -0.313% | outcome [6] | Potency [7] | Potency [8] | outcome [9] | outcome [10] | Potency [11] | outcome [12] | Potency [13] | Potency [14] | Potency [15] | Potency [16] | Potency [17] | Potency [18] | max response [19] -3.74% and -0.322% | Potency [20]

CC(C)(Cl)[N+](=O)[O-]
inactive: Potency [1] > 92 µM | outcome [2] | outcome [3] | outcome [4] | caspase-3 activation [5] -0.194% | outcome [6] | Potency [7] | Potency [8] | outcome [9] | outcome [10] | Potency [11] | outcome [12] | Potency [13] | Potency [14] | Potency [15] | Potency [16] | Potency [17] | Potency [18] | max response [19] -3.23% | Potency [20]

CC(C)(C)c1ccccc1O
inactive: Potency [1] > 92 µM | outcome [2] | outcome [3] | outcome [4] | caspase-3 activation [5] -1.2% | outcome [6] | Potency [7] | Potency [8] | outcome [9] | outcome [10] | Potency [11] | outcome [12] | Potency [13] | Potency [14] | Potency [15] | Potency [16] | Potency [17] | Potency [18] | max response [19] -7.23% and -1.41% | Potency [20]

CSSC
inactive: Potency [1] > 92 µM | outcome [2] | outcome [3] | outcome [4] | caspase-3 activation [5] -3.42% | outcome [6] | Potency [7] | Potency [8] | outcome [9] | outcome [10] | Potency [11] | outcome [12] | Potency [13] | Potency [14] | Potency [15] | Potency [16] | Potency [17] | Potency [18] | max response [19] -6.95% | Potency [20]

O=C(O)c1cc(Cl)ccc1Cl
inactive: Potency [1] > 92 µM | outcome [2] | outcome [3] | outcome [4] | caspase-3 activation [5] -1.49% | outcome [6] | Potency [7] | Potency [8] | outcome [9] | outcome [10] | Potency [11] | outcome [12] | Potency [13] | Potency [14] | Potency [15] | Potency [16] | Potency [17] | Potency [18] | max response [19] 5.32% | Potency [20]
